# Assay results: publication PMC11102866, “Nucleosome-bound NR5A2 structure reveals pioneer factor mechanism by DNA minor groove anchor competition”
# Substitutions are numbered along the chain they refer to. Names and notes keep the numbering of the source.
# B1: 73 (nucleosome)
# DNA 1: ATCCTGGAGAATCCCGGTGCCGAGGCCGCTCAATTGGTCGTAGACAGCTCTAGCACCGCTTAAACGCACGTACGCTCAAGGCCACGCGTTTTAACCGCCAAGGGGATTACTCCCTAGTCTCCAGGCACGTGTCAGATATATACATCCTGTGAT
# DNA 2: ATCACAGGATGTATATATCTGACACGTGCCTGGAGACTAGGGAGTAATCCCCTTGGCGGTTAAAACGCGTGGCCTTGAGCGTACGTGCGTTTAAGCGGTGCTAGAGCTGTCTACGACCAATTGAGCGGCCTCGGCACCGGGATTCTCCAGGAT
# modifications: reconstituted with mouse histones H2A, H2B, H3.3 and H4
# B2: 74 (nucleosome)
# DNA 1: B1 DNA 1 with T76G, C77T, A78C, G80A, C82G, A84C, C85A
# DNA 2: B1 DNA 2 with G69T, T70G, G72C, C74T, T76G, G77A, A78C
# modifications: reconstituted with mouse histones H2A, H2B, H3.3 and H4
# B3: 75 (nucleosome)
# DNA 1: B1 DNA 1 with T76G, A78T, A79C, G80A, G81A, C82G, C83G, A84C, G86A
# DNA 2: B1 DNA 2 with C68T, T70G, G71C, G72C, C73T, C74T, T75G, T76A, A78C
# modifications: reconstituted with mouse histones H2A, H2B, H3.3 and H4
# B4: 76 (nucleosome)
# DNA 1: B1 DNA 1 with T76G, A78T, A79T, G80C, G81A, C82A, C83G, A84G, G86C, C87A
# DNA 2: B1 DNA 2 with G67T, C68G, T70C, G71C, G72T, C73T, C74G, T75A, T76A, A78C
# modifications: reconstituted with mouse histones H2A, H2B, H3.3 and H4
# B5: 77 (nucleosome)
# DNA 1: ATCCTGGAGAATCCCGGTGCCGAGGCCGCTCAATTGGTCGTAGACAGCTCTAGCACCGCTTAAACGCACGTACGCGCTGTCAAGGCCATTTTAACCGCCAAGGGGATTACTCCCTAGTCTCCAGGCACGTGTCAGATATATACATCCTGTGAT
# DNA 2: ATCACAGGATGTATATATCTGACACGTGCCTGGAGACTAGGGAGTAATCCCCTTGGCGGTTAAAATGGCCTTGACAGCGCGTACGTGCGTTTAAGCGGTGCTAGAGCTGTCTACGACCAATTGAGCGGCCTCGGCACCGGGATTCTCCAGGAT
# modifications: reconstituted with mouse histones H2A, H2B, H3.3 and H4
# B6: 78 (nucleosome)
# DNA 1: B5 DNA 1 with C81T, A82C, G84A, C86G, A88C, T89A
# DNA 2: B5 DNA 2 with A65T, T66G, G68C, C70T, T72G, G73A
# modifications: reconstituted with mouse histones H2A, H2B, H3.3 and H4
# B7: 79 (nucleosome)
# DNA 1: B5 DNA 1 with A82T, A83C, G84A, G85A, C86G, C87G, A88C, T89C, T90A
# DNA 2: B5 DNA 2 with A64T, A65G, T66G, G67C, G68C, C69T, C70T, T71G, T72A
# modifications: reconstituted with mouse histones H2A, H2B, H3.3 and H4
# B8: 80 (nucleosome)
# DNA 1: B5 DNA 1 with A82C, A83T, G84C, G85A, C86A, C87G, A88G, T89C, T90C, T91A
# DNA 2: B5 DNA 2 with A63T, A64G, A65G, T66C, G67C, G68T, C69T, C70G, T71A, T72G
# modifications: reconstituted with mouse histones H2A, H2B, H3.3 and H4
# B9: 81 (nucleosome)
# DNA 1: ATCCTGGAGAATCCCGGTGCCGAGGCCGCTCAATTGGTCGTAGACAGCTCTAGCACCGCTTAAACGCACGTACGCGCTGTCCCTCAAGGCCAAACCGCCAAGGGGATTACTCCCTAGTCTCCAGGCACGTGTCAGATATATACATCCTGTGAT
# DNA 2: ATCACAGGATGTATATATCTGACACGTGCCTGGAGACTAGGGAGTAATCCCCTTGGCGGTTTGGCCTTGAGGGACAGCGCGTACGTGCGTTTAAGCGGTGCTAGAGCTGTCTACGACCAATTGAGCGGCCTCGGCACCGGGATTCTCCAGGAT
# modifications: reconstituted with mouse histones H2A, H2B, H3.3 and H4
# B10: 10 (nucleosome)
# DNA 1: ATCCTGGAGAATTCAAGGCCAGAGGCCGCTCAATTGGTCGTAGACAGCTCTAGCACCGCTTAAACGCACGTACGCGCTGTCCCCCGCGTTTTAACCGCCAAGGGGATTACTCCCTAGTCTCCAGGCACGTGTCAGATATATACATCCTGTGAT
# DNA 2: ATCACAGGATGTATATATCTGACACGTGCCTGGAGACTAGGGAGTAATCCCCTTGGCGGTTAAAACGCGGGGGACAGCGCGTACGTGCGTTTAAGCGGTGCTAGAGCTGTCTACGACCAATTGAGCGGCCTCTGGCCTTGAATTCTCCAGGAT
# modifications: reconstituted with mouse histones H2A, H2B, H3.3 and H4
# B11: 82 (nucleosome)
# DNA 1: B9 DNA 1 with T84C, C85T, A86C, G88A, C90G, A92C
# DNA 2: B9 DNA 2 with T62G, G64C, C66T, T68G, G69A, A70G
# modifications: reconstituted with mouse histones H2A, H2B, H3.3 and H4
# B12: 83 (nucleosome)
# DNA 1: B9 DNA 1 with T84C, A86T, A87C, G88A, G89A, C90G, C91G, A92C, A93C
# DNA 2: B9 DNA 2 with T61G, T62G, G63C, G64C, C65T, C66T, T67G, T68A, A70G
# modifications: reconstituted with mouse histones H2A, H2B, H3.3 and H4
# B13: 84 (nucleosome)
# DNA 1: ATCCTGGAGAATCCCGGTGCCGAGGCCGCTCAATTGGTCGTAGACAGCTCTAGCACCGCTTAAACGCACGTACGCGCTGTCCCCCGTCAAGGCCACGCCAAGGGGATTACTCCCTAGTCTCCAGGCACGTGTCAGATATATACATCCTGTGAT
# DNA 2: ATCACAGGATGTATATATCTGACACGTGCCTGGAGACTAGGGAGTAATCCCCTTGGCGTGGCCTTGACGGGGGACAGCGCGTACGTGCGTTTAAGCGGTGCTAGAGCTGTCTACGACCAATTGAGCGGCCTCGGCACCGGGATTCTCCAGGAT
# modifications: reconstituted with mouse histones H2A, H2B, H3.3 and H4
# B14: 85 (nucleosome)
# DNA 1: B13 DNA 1 with T87C, C88T, A89C, G91A, C93G, A95C, C96A
# DNA 2: B13 DNA 2 with G58T, T59G, G61C, C63T, T65G, G66A, A67G
# modifications: reconstituted with mouse histones H2A, H2B, H3.3 and H4
# B15: 86 (nucleosome)
# DNA 1: B9 DNA 1 with T84C, A86G, A87C, G89T, C91A, A93G, A94G, G97A
# DNA 2: B9 DNA 2 with C57T, T60C, T61C, G63T, C65A, T67G, T68C, A70G
# modifications: reconstituted with mouse histones H2A, H2B, H3.3 and H4
# Legend:
# [1] = target: NR5A2 wild type;histone octamer (Homo sapiens;, UniProt O00482;C0HKE1;Q6ZWY9;P84244;P62806 1-541;2-130;2-126;2-136;2-103, |); assay: SeEN-seq (EMSA of nucleosome library followed by sequencing); 0.8 uM human NR5A2; 20 mM Tris-HCl pH 7.5, 120 mM NaCl, 1 mM MgCl2, 10 uM ZnCl2, 1 mM DTT, 100 ug/ml BSA, room temperature, 30 min; 0.1 uM nucleosome library; high values mean tight binding
# [2] = target: mouse Nr5a2 wild type;histone octamer (Mus musculus;, UniProt P45448;C0HKE1;Q6ZWY9;P84244;P62806 1-560;2-130;2-126;2-136;2-103, |); assay: SeEN-seq (EMSA of nucleosome library followed by sequencing); 1.2 uM mouse Nr5a2; 20 mM Tris-HCl pH 7.5, 120 mM NaCl, 1 mM MgCl2, 10 uM ZnCl2, 1 mM DTT, 100 ug/ml BSA, room temperature, 30 min; 0.1 uM nucleosome library; high values mean tight binding
Binder,binding signal [1],binding signal [2]
B1,"1.28 log2 enrichment (bound/unbound, relative to Widom 601)","1.51 log2 enrichment (bound/unbound, relative to Widom 601)"
B2,"1.21 log2 enrichment (bound/unbound, relative to Widom 601)","1.39 log2 enrichment (bound/unbound, relative to Widom 601)"
B3,"1.29 log2 enrichment (bound/unbound, relative to Widom 601)","1.36 log2 enrichment (bound/unbound, relative to Widom 601)"
B4,"1.83 log2 enrichment (bound/unbound, relative to Widom 601)","2.16 log2 enrichment (bound/unbound, relative to Widom 601)"
B5,"1.48 log2 enrichment (bound/unbound, relative to Widom 601)","1.71 log2 enrichment (bound/unbound, relative to Widom 601)"
B6,"1.77 log2 enrichment (bound/unbound, relative to Widom 601)","2.13 log2 enrichment (bound/unbound, relative to Widom 601)"
B7,"1.33 log2 enrichment (bound/unbound, relative to Widom 601)","1.29 log2 enrichment (bound/unbound, relative to Widom 601)"
B8,"0.765 log2 enrichment (bound/unbound, relative to Widom 601)","0.924 log2 enrichment (bound/unbound, relative to Widom 601)"
B9,"0.772 log2 enrichment (bound/unbound, relative to Widom 601)","0.954 log2 enrichment (bound/unbound, relative to Widom 601)"
B10,"5.16 log2 enrichment (bound/unbound, relative to Widom 601)","4.92 log2 enrichment (bound/unbound, relative to Widom 601)"
B11,"0.634 log2 enrichment (bound/unbound, relative to Widom 601)","0.729 log2 enrichment (bound/unbound, relative to Widom 601)"
B12,"0.795 log2 enrichment (bound/unbound, relative to Widom 601)","0.693 log2 enrichment (bound/unbound, relative to Widom 601)"
B13,"0.634 log2 enrichment (bound/unbound, relative to Widom 601)","0.756 log2 enrichment (bound/unbound, relative to Widom 601)"
B14,"0.756 log2 enrichment (bound/unbound, relative to Widom 601)","0.748 log2 enrichment (bound/unbound, relative to Widom 601)"
B15,"0.668 log2 enrichment (bound/unbound, relative to Widom 601)","0.515 log2 enrichment (bound/unbound, relative to Widom 601)"
